# Tb PFK inh: qHTS Assay to Find Inhibitors of T. brucei phosphofructokinase. hit rate 0.17% among 330,000. AID 485367, 2010. ATP-dependent 6-phosphofructokinase (Trypanosoma brucei brucei), O15648. Potency, µM (top dose mostly 57.5 µM), usual class: inhibitors. T. brucei PFK, ADP-Glo luminescence; note: nearly all actives have a fitted effect of over 60% in size
#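 Compounds were pin-transferred as a titration series up to 57 uM into substrate buffer (0.5 mM F6P, 0.1 mM ATP, pH 8.0), then 1.25 nM PFK was added and reactions ran 45 min before ADP-Glo detection.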
# TDP1 inh: qHTS Assay for Inhibitors of Tyrosyl-DNA Phosphodiesterase (TDP1); hit rate 0.28% among 350,000; AID 485290, 2010; Potency, µM (titrated, usually from 130 µM), usual class: inhibitors; recombinant TDP1, AlphaScreen DNA substrate cleavage; Tyrosyl-DNA phosphodiesterase 1 (Homo sapiens), Q9NUW8; note: nearly all actives have a fitted effect of over 40% in size
#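 Compounds were preincubated with Tdp1 (1 nM final) for 15 min at room temperature before substrate (15 nM final) started a 5 min reaction; beads (10 ug/ml final) were then added for 10 min before AlphaScreen detection.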
# WRN inhibitor: qHTS for Inhibitors of WRN Helicase; hit rate 0.46% among 360,000; WRN helicase unwinding, fluorescent forked duplex, kinetic; Potency, µM (series often up to 114 µM), usual class: inhibitors; Bifunctional 3'-5' exonuclease/ATP-dependent helicase WRN (Homo sapiens), Q14191; note: nearly all actives have a fitted effect of over 55% in size
#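 Kinetic fluorescence helicase assay: unwinding of a quenched forked DNA duplex (100 nM final) with 2 mM ATP final raises red fluorescence (525/598 nm). Compounds sat 15 min at room temperature with 20 nM WRN beforehand.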
# FEN1 inh-1: qHTS Assay for the Inhibitors of Human Flap endonuclease 1 (FEN1). P39748. Recombinant FEN1 flap cleavage, fluorescence, 15 min. Potency, µM (top dose mostly 114 µM), most hits filed as inhibitors. hit rate 0.35% among 390,000. AID 588795, 2011; note: nearly all actives have a fitted effect of over 65% in size
# Target sequence (P39748 whole entry, looked up): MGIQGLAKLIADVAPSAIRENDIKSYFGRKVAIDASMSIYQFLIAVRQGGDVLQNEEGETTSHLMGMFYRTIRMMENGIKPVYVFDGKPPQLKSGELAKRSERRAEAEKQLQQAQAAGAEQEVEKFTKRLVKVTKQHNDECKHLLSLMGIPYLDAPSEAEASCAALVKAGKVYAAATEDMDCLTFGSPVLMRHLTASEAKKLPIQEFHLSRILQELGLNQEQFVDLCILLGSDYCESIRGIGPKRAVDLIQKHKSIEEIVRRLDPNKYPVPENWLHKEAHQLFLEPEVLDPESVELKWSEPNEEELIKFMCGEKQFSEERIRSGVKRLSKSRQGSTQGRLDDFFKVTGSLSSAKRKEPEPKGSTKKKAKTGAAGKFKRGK
#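 Read-out was taken twice, immediately and after 15 min, following addition of 50 nM substrate to 10 nM FEN1 that had sat with test compound for 15 min at room temperature. Curves came from a four-parameter Hill model.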
# PGK inhibitor: qHTS Assay to Find Inhibitors of Phosphoglycerate Kinase. PGK/GAPDH coupled, Kinase-Glo luminescence, 60 min. Potency, µM (top dose mostly 57.5 µM), hits mostly inhibitors. hit rate 0.043% among 380,000. AID 602233, 2012; note: nearly all actives have a fitted effect of over 60% in size
#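 Recombinant glycosomal PGK reaction used 1,3-bisphosphoglycerate generated in-well by GAPDH (100nM final) in 100mM TEA pH 7.6, 5mM MgCl2, 0.01% Tween-20. After 60 minutes at room temperature, ATP was read by Kinase-Glo Plus luminescence end-point.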
# PI5P4K alpha inh: qHTS for Inhibitors of phosphatidylinositol 5-phosphate 4-kinase (PI5P4K); PI5P4Kalpha enzyme, ADP-Glo luminescence, 60 min; stronger effect = lower value; hit rate 1.2% among 330,000; Phosphatidylinositol 5-phosphate 4-kinase type-2 alpha (Homo sapiens), P48426; max response, %; active = max response of -50% or lower; inconclusive = between -30% and -50%; inactive = -30% or higher; note: value at the top dose of about 77 µM
#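 Enzyme plus substrate dispensed, test compounds pinned in, then ATP (5 microM final) added. After 60 min at RT, ADP-Glo reagent 1 for 45 min and reagent 2 for 30 min preceded luminescence imaging.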
# FEN1 inh-2: qHTS Assay for the Inhibitors of FEN1: Confirmatory Assay for Cherry-picked Compounds. shares compounds with FEN1 inh-1. Potency, µM, most hits filed as inhibitors. FEN1 flap cleavage, TAMRA/BHQ2 fluorogenic DNA substrate. hit rate 79% among 880; note: nearly all actives have a fitted effect of over 60% in size
# Numbers stand for hits; 0 = inactive; ? = inconclusive; - = no result given; [ ] = dose if it differs, or a comment. Compounds with a hit are over-represented: about 1.5% of the library has one in this group of screens. Unless noted, calls come from the whole dose curve; as a rule, active = well fitted curve in the direction sought with a large enough effect; inconclusive = small, poorly fitted or top-dose-only effect, or another doubt; inactive = no such curve, though single readings can be large; an effect the other way counts as inactive or inconclusive.
SMILES,Tb PFK inh,TDP1 inh,WRN inhibitor,FEN1 inh-1,PGK inhibitor,PI5P4K alpha inh,FEN1 inh-2
O=C(O)c1cc(F)c(S(=O)(=O)N2CCN(S(=O)(=O)c3ccc4c(c3)OCCO4)CC2)cc1F,-,0,-,-,-,-,-
Cc1ccc(S(=O)(=O)N2CCN(c3nc(-c4cncnc4)nc4ccccc34)CC2)cc1,-,0,-,0,-,-,-
COc1ccc(Nc2nc(N3CCCC3)c3ccccc3n2)cc1,0,0,?,?,0,0,33.8
COc1ccc(/C=C2/SC(=S)N(c3ccc(S(=O)(=O)Nc4nccs4)cc3)C2=O)cc1,?,-,?,50µM,0,-67,60
COc1ccc(C(=O)c2cn(CC(=O)Nc3cc(OC)cc(OC)c3)c3ccc(OC)cc3c2=O)cc1,?,?,-,?,0,-,?
Cn1cc(/C=C/c2cc[n+](C)cc2)c2cc(F)ccc21,0,-,0,45µM,0,0,38
Cc1ccc2c(C)ccnc2c1,-,-,-,0,-,-,-
CC12CCC3c4ccc(O)cc4CCC3C1CCC2=O (centres undefined),0,0,0,0,0,0,-
CCOC(=O)c1cnc2c(ccc3ccccc32)c1NCCCN(C)C,0,-,0,50µM,0,0,38
O=c1c2c(-c3ccccc3)csc2nc2c3ccccc3c(NCCN3CCOCC3)nn12,0,0,0,40µM,0,0,21
NC1CCN(c2c(F)cc3c(=O)c(C(=O)O)cn(C4CC4)c3c2Cl)C1 (centres undefined),0,0,0[11.6 µM],31.6µM,0,0,?
COc1cc(/C=C2/SC(=S)N(c3c(C)n(C)n(-c4ccccc4)c3=O)C2=O)ccc1O,0,0,?,?,?,0,?
Cc1ccc(S(=O)(=O)Nc2cccc3ccc[n+](C)c23)cc1,-,0,-,-,-,-,-
CC(=O)c1cc2c(s1)c1cnn(Cc3ccccc3F)c(=O)c1n2C,-,0,-,-,-,-,-
c1ccc2c(c1)-c1cccc3cncc-2c13,-,-,0[11.6 µM],?,0,0,?
CC1(C)OC(=O)C2(Cc3ccc(Br)cc3N3CCCCC32)C(=O)O1 (centres undefined),-,0,-,0,-,-,-
Cc1csc(N=Cc2ccc([N+](=O)[O-])o2)n1,-,-,?,-,0,-82,30
CC(=O)Nc1sc2c(c1-c1nc3ccccc3s1)CCN(C(C)C)CC2,-,-,-,-,-,-,24
N=C1/C(=C/c2ccc(-c3cccc(C(=O)O)c3)o2)C(=O)N=C2SC(CC(=O)N3CCOCC3)=NN12,0,8.9µM,22µM,35µM,?,-83,67
CCN(CC)Cc1cc2[nH]c3c4ccc(Cl)cc4ncc3c2cc1OC,0,-,0,14µM,0,0,?
O=C(Nc1ccccc1C(=O)Nc1ccccn1)c1ccc([N+](=O)[O-])cc1,0,0,0,0,0,0,-
CCOC(=O)C1=C(C)N=c2s/c(=C/c3ccc(OCC(=O)O)cc3)c(=O)n2C1c1ccc(F)cc1 (centres undefined),0,-,0[11.6 µM],?,0,0,85
COc1cccc(CN2C(=O)c3ccccc3NC2c2ccc(OC)c(COc3ccc(NC(C)=O)cc3)c2)c1 (centres undefined),-,0,-,-,-,-,-
O=C(OCCc1ccccc1)c1cc(O)c(O)c(O)c1,0,0,?,39.8µM,0,0,37.9
Cc1[nH]c2ccccc2c1C(=O)C(C)OC(=O)c1ccc([N+](=O)[O-])o1 (centres undefined),0,0,0[11.6 µM],?,0,0,19
SMILES,Tb PFK inh,TDP1 inh,WRN inhibitor,FEN1 inh-1,PGK inhibitor,PI5P4K alpha inh,FEN1 inh-2
O=C(ONC(=O)C1CCCCC1C(=O)NOC(=O)c1ccccc1)c1ccccc1 (centres undefined),-,-,0[11.6 µM],18µM,0,0,13
O=C1C=C(O)c2c(O)cc(O)c(O)c2C1=O,-,-,?,3.5µM,?,-68,21
COc1ccc2cc3[n+](cc2c1OC)CCc1cc2c(cc1-3)OCO2,0,0,0[11.6 µM],?,0,0,?
CCCc1cc(=O)oc2cc(OCC(=O)Nc3ccc(S(N)(=O)=O)cc3)ccc12,?,0,?,?,?,0,67
COc1cc(/C=C2/C=Cc3ccccc32)ccc1N(C)C,-,-,-,0,-,-,-
COc1cc(/C=C2\SC(=S)N(NC(=O)c3ccccc3OC)C2=O)ccc1O,0,-,15.8µM,?,0,0,?
CCCCc1nc2c(c3c1C[C@H](C)OC3)CN(C(=O)N[C@H](C(=O)OC)C(C)C)CC2,-,0[21 µM],-,-,-,-,-
CCS(=O)(=O)c1ccc(N=Nc2ccc(O)c3ncccc23)c(OC)c1,0,0,0,0,0,0,-
COc1ccc(OC)c(CCNC(=O)Cn2nc(C)c3c(C)n(-c4ccc(C)cc4)nc3c2=O)c1,0,-,0[11.6 µM],?,0,0,?
CC[C@H](C)NC(=O)c1ccc(Cn2c(=S)[nH]c3c([nH]c4ccc(OC)cc43)c2=O)cc1,0,0,0[11.6 µM],0,0,?,-
COc1ccc(/C=N/Nc2cc(C)nc3ccc(Br)cc23)cc1,0,-,0[11.6 µM],?,0,?,?
Cc1cc(N/N=C/c2ccc([N+](=O)[O-])o2)nc2ccccc12,0,0,0,0,0,0,-
CC(=O)c1c(C)[nH]c(C(=O)OCC(=O)NNC(=O)c2ccc([N+](=O)[O-])cc2)c1C,0,0,0,0,0,0,-
COc1ccc(N)c2c1C(=O)c1ccccc1C2=O,0,0,20µM,?,0,0,76
O=C(O)c1ccc(-c2ccc(/C=c3/sc4nc5ccccc5n4c3=O)o2)cc1Cl,0,-,?,13µM,10µM,-64,?
O=C(CCN1C(=O)/C(=C\c2ccccc2)SC1=S)NCCCN1CCOCC1,0,0,0,0,0,0,-
Cc1cc(C)c2nc3nc(C)c(C)cc3c(N)c2c1,0,0,0[11.6 µM],45µM,0,0,24
COc1ccc(N2CCc3c(C)nc4c(OC)cc(OC)cc4c32)cc1,0,0,0[11.6 µM],40µM,0,0,38
